# Key:
# Test in all cases: DAPPL (digital affinity profiling via proximity ligation, sequencing); 10 mM Tris-HCl pH 7.5, 50 mM NaCl, 1 mM DTT, 4% glycerol, room temperature, 30 min; GST-TFs on glutathione beads, 16-mer random dsDNA library, 0.1% formaldehyde crosslink after washing; high values mean tight binding
# FEV = target: T1, FEV (Homo sapiens, UniProt Q99581 1-238); conditions: protein: recombinant; tags: N-terminal GST; dsDNA, one strand shown
# T1 sequence: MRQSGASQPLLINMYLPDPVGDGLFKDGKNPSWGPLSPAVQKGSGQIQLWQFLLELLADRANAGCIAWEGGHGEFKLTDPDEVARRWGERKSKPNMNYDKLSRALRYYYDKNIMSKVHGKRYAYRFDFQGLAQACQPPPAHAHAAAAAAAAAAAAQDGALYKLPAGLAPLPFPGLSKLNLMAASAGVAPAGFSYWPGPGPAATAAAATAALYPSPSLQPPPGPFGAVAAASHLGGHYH
# In short: (§1)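 Sequencing on an Illumina NextSeq500 followed washing, crosslinking with 0.1% formaldehyde, proximity ligation (BsaI/T4 ligase, 1 h, 37 °C) and PCR amplification of pools that had been incubated for 30 min at room temperature with 200 nmole of a random double-stranded 16-mer DNA library in Tris/NaCl/DTT/glycerol buffer. Each pool held DNA-barcoded human transcription factors, expressed in yeast as GST fusions and captured on glutathione beads, plus a tag-only sample. Binding signal is a hexamer's read frequency for a factor divided by its frequency in the tag-only sample.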
# ETV5 = ETV5 (Homo sapiens, UniProt P41161 1-510); conditions: protein: recombinant; tags: N-terminal GST; dsDNA, one strand shown
# Sequence of ETV5 (P41161 whole entry): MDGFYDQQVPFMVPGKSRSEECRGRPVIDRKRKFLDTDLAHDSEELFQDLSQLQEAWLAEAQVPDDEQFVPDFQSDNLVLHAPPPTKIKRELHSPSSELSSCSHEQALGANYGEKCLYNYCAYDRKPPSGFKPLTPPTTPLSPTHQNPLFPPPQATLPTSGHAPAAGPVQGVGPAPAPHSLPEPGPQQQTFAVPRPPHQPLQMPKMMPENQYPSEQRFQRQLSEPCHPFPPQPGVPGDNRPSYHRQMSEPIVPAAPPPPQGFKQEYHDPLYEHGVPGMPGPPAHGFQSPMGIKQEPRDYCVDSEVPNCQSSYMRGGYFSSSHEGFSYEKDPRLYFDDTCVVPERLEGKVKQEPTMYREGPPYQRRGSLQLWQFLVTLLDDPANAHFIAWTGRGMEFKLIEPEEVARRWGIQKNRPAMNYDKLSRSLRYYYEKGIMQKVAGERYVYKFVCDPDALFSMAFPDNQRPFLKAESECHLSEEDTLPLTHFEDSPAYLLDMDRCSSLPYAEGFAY
# In short: as §1
# HSF1 = HSF1 (Homo sapiens, UniProt Q00613 1-529); conditions: protein: recombinant; tags: N-terminal GST; chain copies: 3; dsDNA, one strand shown
# Sequence of HSF1 (Q00613 whole entry): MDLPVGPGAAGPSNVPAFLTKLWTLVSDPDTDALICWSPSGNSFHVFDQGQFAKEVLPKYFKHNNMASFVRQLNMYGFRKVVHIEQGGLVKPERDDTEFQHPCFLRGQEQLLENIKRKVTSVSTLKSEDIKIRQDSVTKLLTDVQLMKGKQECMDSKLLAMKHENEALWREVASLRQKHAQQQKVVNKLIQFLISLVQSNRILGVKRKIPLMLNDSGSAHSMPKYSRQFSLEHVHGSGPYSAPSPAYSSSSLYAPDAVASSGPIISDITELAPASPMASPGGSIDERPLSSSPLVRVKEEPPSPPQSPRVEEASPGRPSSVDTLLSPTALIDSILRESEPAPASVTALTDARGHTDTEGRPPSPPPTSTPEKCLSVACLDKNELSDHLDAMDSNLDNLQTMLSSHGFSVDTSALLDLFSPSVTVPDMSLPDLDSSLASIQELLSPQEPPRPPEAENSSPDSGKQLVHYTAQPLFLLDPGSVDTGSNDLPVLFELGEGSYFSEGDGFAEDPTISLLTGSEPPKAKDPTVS
# In short: as §1
# SPIC = target: T2, SPIC (Homo sapiens, UniProt Q8N5J4 1-248); conditions: protein: recombinant; tags: N-terminal GST; dsDNA, one strand shown
# T2 sequence: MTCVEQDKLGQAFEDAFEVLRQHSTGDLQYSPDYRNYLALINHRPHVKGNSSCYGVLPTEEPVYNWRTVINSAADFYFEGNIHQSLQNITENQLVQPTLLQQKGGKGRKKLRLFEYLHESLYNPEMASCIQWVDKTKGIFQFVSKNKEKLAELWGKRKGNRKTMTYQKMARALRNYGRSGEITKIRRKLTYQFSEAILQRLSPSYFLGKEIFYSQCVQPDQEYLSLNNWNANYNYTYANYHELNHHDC
# In short: as §1
# ELF4 = ELF4 (Homo sapiens, UniProt Q99607 1-663); conditions: protein: recombinant; tags: N-terminal GST; dsDNA, one strand shown
# Sequence of ELF4 (Q99607 whole entry): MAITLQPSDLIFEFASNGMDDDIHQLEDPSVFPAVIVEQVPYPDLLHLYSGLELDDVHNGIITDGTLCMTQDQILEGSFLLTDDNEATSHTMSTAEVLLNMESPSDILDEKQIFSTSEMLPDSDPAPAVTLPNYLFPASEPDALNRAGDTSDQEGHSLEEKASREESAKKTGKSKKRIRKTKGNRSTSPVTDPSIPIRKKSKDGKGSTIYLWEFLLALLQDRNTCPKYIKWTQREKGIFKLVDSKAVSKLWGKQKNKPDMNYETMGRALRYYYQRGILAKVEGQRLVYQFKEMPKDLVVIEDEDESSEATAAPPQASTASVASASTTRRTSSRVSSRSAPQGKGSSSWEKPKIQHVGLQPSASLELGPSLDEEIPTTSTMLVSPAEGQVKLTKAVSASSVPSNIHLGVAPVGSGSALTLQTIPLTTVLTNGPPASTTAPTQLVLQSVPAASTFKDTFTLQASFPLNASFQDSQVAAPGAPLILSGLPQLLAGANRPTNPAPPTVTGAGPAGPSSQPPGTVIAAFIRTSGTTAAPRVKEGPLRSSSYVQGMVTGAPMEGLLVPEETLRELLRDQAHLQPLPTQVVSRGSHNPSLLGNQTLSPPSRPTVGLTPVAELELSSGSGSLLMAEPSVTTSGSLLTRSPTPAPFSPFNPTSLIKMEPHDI
# In short: as §1
# ELK4 = target: T3, ELK4 (Homo sapiens, UniProt P28324-2 1-405); conditions: protein: recombinant; tags: N-terminal GST; dsDNA, one strand shown
# T3 sequence: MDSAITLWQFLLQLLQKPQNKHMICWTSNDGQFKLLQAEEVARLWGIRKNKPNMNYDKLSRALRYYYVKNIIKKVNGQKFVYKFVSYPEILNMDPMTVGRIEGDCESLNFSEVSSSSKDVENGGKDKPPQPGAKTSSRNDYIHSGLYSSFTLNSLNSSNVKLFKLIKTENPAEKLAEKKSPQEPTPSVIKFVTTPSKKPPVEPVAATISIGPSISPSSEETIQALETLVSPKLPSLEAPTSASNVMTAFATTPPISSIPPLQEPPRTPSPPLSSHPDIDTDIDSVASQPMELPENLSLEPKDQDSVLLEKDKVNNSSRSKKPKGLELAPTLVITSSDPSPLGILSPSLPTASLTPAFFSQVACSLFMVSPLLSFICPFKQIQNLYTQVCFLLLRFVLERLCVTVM
# In short: as §1
# ETV2 = target: T4, ETV2 (Homo sapiens, UniProt O00321 1-342); conditions: protein: recombinant; tags: N-terminal GST; dsDNA, one strand shown
# T4 sequence: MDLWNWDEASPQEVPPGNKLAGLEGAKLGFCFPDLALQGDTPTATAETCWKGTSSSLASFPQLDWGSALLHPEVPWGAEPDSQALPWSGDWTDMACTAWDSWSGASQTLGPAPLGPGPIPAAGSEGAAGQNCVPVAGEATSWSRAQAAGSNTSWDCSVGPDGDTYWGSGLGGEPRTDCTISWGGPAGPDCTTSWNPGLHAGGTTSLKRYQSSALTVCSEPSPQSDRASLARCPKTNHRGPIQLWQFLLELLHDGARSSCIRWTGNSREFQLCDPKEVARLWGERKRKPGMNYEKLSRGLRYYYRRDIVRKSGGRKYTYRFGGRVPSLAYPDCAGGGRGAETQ
# In short: as §1
# ELF3 = target: T5, ELF3 (Homo sapiens, UniProt P78545 1-371); conditions: protein: recombinant; tags: N-terminal GST; dsDNA, one strand shown
# T5 sequence: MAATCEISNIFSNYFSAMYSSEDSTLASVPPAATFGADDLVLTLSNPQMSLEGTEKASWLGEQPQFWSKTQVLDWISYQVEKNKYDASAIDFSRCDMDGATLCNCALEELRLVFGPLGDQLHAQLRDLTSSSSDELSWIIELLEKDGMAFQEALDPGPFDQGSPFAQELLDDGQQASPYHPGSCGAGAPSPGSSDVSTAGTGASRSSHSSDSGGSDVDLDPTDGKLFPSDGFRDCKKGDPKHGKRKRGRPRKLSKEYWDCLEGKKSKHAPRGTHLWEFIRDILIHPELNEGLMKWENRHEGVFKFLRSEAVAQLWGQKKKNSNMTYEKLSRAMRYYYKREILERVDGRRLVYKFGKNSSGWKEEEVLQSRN
# In short: as §1
# CRX = CRX (Homo sapiens, UniProt O43186 1-299); conditions: protein: recombinant; tags: N-terminal GST; dsDNA, one strand shown
# Sequence of CRX (O43186 whole entry): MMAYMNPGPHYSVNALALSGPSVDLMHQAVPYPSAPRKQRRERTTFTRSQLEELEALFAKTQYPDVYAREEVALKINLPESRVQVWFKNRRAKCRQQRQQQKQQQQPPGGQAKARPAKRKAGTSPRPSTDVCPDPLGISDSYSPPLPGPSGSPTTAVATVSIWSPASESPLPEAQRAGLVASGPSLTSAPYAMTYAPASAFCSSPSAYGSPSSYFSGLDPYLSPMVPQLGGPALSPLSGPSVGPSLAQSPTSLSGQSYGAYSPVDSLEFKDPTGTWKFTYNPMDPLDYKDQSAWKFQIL
# In short: as §1
# ETV1 = ETV1 (Homo sapiens, UniProt P50549 1-477); conditions: protein: recombinant; tags: N-terminal GST; dsDNA, one strand shown
# Sequence of ETV1 (P50549 whole entry): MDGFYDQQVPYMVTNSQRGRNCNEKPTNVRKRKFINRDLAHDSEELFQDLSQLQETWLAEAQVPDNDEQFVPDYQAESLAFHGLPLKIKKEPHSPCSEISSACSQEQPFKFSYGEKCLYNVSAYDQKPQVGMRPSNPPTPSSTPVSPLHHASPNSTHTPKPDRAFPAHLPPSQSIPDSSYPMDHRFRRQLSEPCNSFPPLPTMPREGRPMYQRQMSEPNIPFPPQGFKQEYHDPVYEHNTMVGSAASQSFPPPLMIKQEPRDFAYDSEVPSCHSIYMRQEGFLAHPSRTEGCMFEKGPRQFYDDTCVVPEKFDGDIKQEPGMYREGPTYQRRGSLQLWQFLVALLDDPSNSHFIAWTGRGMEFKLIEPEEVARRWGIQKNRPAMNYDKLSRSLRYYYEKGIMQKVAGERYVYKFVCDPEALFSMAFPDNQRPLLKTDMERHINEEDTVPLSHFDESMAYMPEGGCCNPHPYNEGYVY
# In short: as §1
# ERF = target: T6, ERF (Homo sapiens, UniProt P50548 1-548); conditions: protein: recombinant; tags: N-terminal GST; dsDNA, one strand shown
# T6 sequence: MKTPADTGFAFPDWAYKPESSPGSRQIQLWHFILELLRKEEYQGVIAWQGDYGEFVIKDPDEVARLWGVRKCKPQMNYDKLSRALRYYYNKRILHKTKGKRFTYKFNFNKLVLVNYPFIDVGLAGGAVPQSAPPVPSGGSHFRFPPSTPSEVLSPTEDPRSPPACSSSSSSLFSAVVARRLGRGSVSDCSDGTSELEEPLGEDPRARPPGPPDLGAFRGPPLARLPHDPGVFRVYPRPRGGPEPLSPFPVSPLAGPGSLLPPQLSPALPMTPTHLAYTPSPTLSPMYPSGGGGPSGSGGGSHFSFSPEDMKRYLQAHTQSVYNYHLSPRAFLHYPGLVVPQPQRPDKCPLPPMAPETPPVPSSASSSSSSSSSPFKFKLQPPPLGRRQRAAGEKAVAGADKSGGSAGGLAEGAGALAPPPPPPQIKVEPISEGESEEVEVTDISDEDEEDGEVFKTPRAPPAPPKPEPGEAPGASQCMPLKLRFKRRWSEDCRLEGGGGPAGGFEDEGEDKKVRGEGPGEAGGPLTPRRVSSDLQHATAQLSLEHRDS
# In short: as §1
# ETV3L = target: T7, ETV3L (Homo sapiens, UniProt Q6ZN32 1-361); conditions: protein: recombinant; tags: N-terminal GST; dsDNA, one strand shown
# T7 sequence: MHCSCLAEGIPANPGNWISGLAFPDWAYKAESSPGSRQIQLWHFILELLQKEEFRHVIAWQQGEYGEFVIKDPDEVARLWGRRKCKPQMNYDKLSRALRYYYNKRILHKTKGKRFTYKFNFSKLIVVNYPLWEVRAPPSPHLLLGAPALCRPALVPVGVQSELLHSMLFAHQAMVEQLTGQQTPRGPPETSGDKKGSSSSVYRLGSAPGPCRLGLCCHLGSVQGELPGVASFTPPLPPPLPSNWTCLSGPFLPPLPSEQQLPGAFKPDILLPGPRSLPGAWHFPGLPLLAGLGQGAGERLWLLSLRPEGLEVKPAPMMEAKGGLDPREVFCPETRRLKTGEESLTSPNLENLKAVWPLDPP
# In short: as §1
# ETS2 = target: T8, ETS2 (Homo sapiens, UniProt P15036 1-469); conditions: protein: recombinant; tags: N-terminal GST; dsDNA, one strand shown
# T8 sequence: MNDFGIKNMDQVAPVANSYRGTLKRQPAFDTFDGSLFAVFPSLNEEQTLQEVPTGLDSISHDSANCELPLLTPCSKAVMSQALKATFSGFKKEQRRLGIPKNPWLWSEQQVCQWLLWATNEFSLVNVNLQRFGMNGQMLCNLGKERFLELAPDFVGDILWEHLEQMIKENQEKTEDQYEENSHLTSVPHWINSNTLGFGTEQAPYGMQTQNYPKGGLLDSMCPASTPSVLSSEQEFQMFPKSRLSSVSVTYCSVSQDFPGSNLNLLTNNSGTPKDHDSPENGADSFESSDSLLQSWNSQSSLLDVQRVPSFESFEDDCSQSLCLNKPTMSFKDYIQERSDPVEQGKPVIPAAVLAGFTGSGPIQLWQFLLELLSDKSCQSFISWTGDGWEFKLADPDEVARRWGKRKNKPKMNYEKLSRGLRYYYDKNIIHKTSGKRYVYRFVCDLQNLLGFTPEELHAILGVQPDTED
# In short: as §1
# SPDEF = target: T9, SPDEF (Homo sapiens, UniProt O95238 1-335); conditions: protein: recombinant; tags: N-terminal GST; dsDNA, one strand shown
# T9 sequence: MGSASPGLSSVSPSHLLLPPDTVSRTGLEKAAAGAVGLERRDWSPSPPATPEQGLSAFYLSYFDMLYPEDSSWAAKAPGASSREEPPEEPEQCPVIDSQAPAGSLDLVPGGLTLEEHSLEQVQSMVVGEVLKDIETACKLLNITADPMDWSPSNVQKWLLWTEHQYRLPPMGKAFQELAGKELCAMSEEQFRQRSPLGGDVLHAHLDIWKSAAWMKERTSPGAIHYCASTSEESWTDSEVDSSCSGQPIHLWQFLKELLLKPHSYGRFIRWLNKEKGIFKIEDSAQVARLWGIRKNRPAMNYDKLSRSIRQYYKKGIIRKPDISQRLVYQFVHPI
# In short: as §1
# ETV7 = target: T10, ETV7 (Homo sapiens, UniProt Q9Y603 1-341); conditions: protein: recombinant; tags: N-terminal GST; dsDNA, one strand shown
# T10 sequence: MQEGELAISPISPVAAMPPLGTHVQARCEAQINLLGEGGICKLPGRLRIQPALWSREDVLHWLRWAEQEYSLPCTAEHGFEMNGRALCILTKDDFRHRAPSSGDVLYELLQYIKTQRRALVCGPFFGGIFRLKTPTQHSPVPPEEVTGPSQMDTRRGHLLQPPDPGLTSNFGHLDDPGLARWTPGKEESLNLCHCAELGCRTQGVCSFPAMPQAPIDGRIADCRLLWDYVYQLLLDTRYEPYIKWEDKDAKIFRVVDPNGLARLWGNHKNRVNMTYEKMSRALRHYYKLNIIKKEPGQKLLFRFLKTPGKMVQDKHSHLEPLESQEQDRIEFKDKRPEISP
# In short: as §1
# ELF5 = target: T11, ELF5 (Homo sapiens, UniProt Q9UKW6-2 1-255); conditions: protein: recombinant; tags: N-terminal GST; dsDNA, one strand shown
# T11 sequence: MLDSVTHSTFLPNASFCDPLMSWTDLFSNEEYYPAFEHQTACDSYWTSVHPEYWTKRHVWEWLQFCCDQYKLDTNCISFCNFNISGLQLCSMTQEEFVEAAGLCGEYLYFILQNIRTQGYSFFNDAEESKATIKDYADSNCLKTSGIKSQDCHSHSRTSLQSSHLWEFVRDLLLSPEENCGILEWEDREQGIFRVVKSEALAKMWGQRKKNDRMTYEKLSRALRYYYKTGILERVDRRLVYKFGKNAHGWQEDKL
# In short: as §1
# ETV3 = target: T12, ETV3 (Homo sapiens, UniProt P41162-2 1-143); conditions: protein: recombinant; tags: N-terminal GST; dsDNA, one strand shown
# T12 sequence: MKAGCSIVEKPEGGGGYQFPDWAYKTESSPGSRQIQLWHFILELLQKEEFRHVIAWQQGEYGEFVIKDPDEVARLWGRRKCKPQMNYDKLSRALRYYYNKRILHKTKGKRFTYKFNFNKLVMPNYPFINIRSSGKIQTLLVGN
# In short: as §1
# ETV6 = ETV6 (Homo sapiens, UniProt P41212 1-452); conditions: protein: recombinant; tags: N-terminal GST; dsDNA, one strand shown
# Sequence of ETV6 (P41212 whole entry): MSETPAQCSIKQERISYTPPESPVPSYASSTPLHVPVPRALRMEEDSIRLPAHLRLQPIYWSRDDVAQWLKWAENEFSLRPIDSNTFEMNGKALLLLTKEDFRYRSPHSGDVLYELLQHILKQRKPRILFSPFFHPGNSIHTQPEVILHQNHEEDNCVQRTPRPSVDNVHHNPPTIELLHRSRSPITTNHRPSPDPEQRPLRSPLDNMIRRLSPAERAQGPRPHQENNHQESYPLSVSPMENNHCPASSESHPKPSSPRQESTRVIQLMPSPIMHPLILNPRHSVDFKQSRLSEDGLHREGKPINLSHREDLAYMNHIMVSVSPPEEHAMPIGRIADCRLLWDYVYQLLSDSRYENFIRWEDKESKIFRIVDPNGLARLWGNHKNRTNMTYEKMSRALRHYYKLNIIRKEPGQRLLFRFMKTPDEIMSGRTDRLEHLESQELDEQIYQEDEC
# In short: as §1
sequence,measurement,setting,value
AGATTC,binding signal,FEV,"1.13 fold enrichment (6-mer frequency, TF over GST control)"
same,binding signal,ETV5,"1.07 fold enrichment (6-mer frequency, TF over GST control)"
same,binding signal,HSF1,"2 fold enrichment (6-mer frequency, TF over GST control)"
same,binding signal,SPIC,"1.24 fold enrichment (6-mer frequency, TF over GST control)"
same,binding signal,ELF4,"1.16 fold enrichment (6-mer frequency, TF over GST control)"
same,binding signal,ELK4,"1.18 fold enrichment (6-mer frequency, TF over GST control)"
same,binding signal,ETV2,"1.32 fold enrichment (6-mer frequency, TF over GST control)"
same,binding signal,ELF3,"1.11 fold enrichment (6-mer frequency, TF over GST control)"
same,binding signal,CRX,"1.41 fold enrichment (6-mer frequency, TF over GST control)"
same,binding signal,ETV1,"1.22 fold enrichment (6-mer frequency, TF over GST control)"
same,binding signal,ERF,"1.05 fold enrichment (6-mer frequency, TF over GST control)"
same,binding signal,ETV3L,"1.23 fold enrichment (6-mer frequency, TF over GST control)"
same,binding signal,ETS2,"1.08 fold enrichment (6-mer frequency, TF over GST control)"
same,binding signal,SPDEF,"1.17 fold enrichment (6-mer frequency, TF over GST control)"
same,binding signal,ETV7,"1.18 fold enrichment (6-mer frequency, TF over GST control)"
same,binding signal,ELF5,"1.09 fold enrichment (6-mer frequency, TF over GST control)"
same,binding signal,ETV3,"1.15 fold enrichment (6-mer frequency, TF over GST control)"
same,binding signal,ETV6,"1.22 fold enrichment (6-mer frequency, TF over GST control)"

# Reference: publication PMC7862700, “An all-to-all approach to the identification of sequence-specific readers for epigenetic DNA modifications on cytosine”
